# Measurements: PubChem BioAssay (NCI)
# This is part of a sample that, as a whole, favours compounds with a hit. Of some 83,000 tested, about 20% had one in any assay.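 96-well plates, one dose, 48 hours. Percent growth reported; active if below 10.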 A number with no mark means an inactive call. Calls of active or inactive are those of the source.
# Tested on: TK-10 renal
# Assay: NCI-60 one-dose screen, 48 h (100 = growth as untreated, 0 = no growth, -100 = all killed)
# Conditions: 10 µM unless noted
row,SMILES,growth
1,NS(=O)(=O)c1ccc(Nc2nc(N/N=C/c3ccc(F)cc3)nc(Nc3ccccc3)n2)cc1,1.71% (active)
2,COc1ccc(-c2cc(-c3ccc(Cl)cc3)nc3nc(N)nn23)cc1,93.2%
3,COc1ccc(Cn2cc3c(c2-c2cc(OC)c(OC)c(OC)c2)CCCc2cnoc2-3)cc1,67.5%
4,CN(c1ccc(F)cc1)S(=O)(=O)c1ccc(-c2cnc(C3CC3)o2)cc1,91.9%
5,COC[C@]12CC[C@@H](C)[C@H](C)[C@H]1C1=CC[C@@H]3[C@@]4(C)CCCNC(C)(C)[C@@H]4CC[C@@]3(C)[C@]1(C)CC2,61.9%
6,C=C(C)[C@@H]1CC[C@]2(C(=O)ON)CC[C@]3(C)[C@H](CC[C@@H]4[C@@]5(C)C/C(=C/c6ccc(Br)cc6)C(=O)C(C)(C)[C@@H]5CC[C@]43C)[C@@H]12,105%
7,CN(c1ccc(Br)cc1)S(=O)(=O)c1ccc(-c2cnc(C3CC3)o2)cc1,87.6%
8,CCCCCCNC(=O)Oc1ccc(/C(=C(\C)c2ccc(Cl)cc2)c2ccc(OCCN(C)C)cc2)cc1,88.9%
9,C=C(C)[C@@H]1CC[C@]2(COS(C)(=O)=O)CC[C@]3(C)[C@H](CC[C@@H]4[C@@]5(C)CCCNC(C)(C)[C@@H]5CC[C@]43C)[C@@H]12,107%
10,O=C(NNc1nc2cc(F)ccc2n2cncc12)c1cnccn1,44%
11,CN1CCN(c2ccc3c(C(N)=O)c(NC(=O)c4ccc(C(C)(C)C)cc4)sc3c2)CC1,123%
12,NC(=O)C(=Cc1ccc(Cl)cc1)C(N)=O,67.9%
13,CCN1C(=O)N(CC)C2SC(N/N=C/C=C/c3ccccc3OC)=NC21 (stereo not drawn),52.1%
14,CC(=O)C1=NN(c2ccc(Cl)cc2)C(=O)CN1C,91.2%
15,CCOC(=O)c1c(NCC(=O)Nc2ccc(Br)cc2)sc2c1CCCC2,81.4%
16,CN1CCN(c2ccc3c(c2)nc(NNC(=O)c2ccncn2)c2cccn23)CC1,43.1%
17,CCOc1c(C#N)c(Nc2ccc(S(N)(=O)=O)cc2)c(C#N)c2nnc(C)n12,125%
18,O=c1[nH]c(CNc2ccc(NCc3c(-c4ccccc4)no[n+]3[O-])cc2)nc2c1cnn2-c1ccccc1,102%
19,C#CCOc1ccc(C(Nc2ccc(Cl)cc2)c2nnnn2C2CCCCC2)cc1 (stereo not drawn),95%

row,SMILES,growth
1,COc1cc(/C=N/Nc2ccnc3cc(Cl)ccc23)cc(OC)c1O,-69.6% (active)
2,COc1cc(C(=O)C[n+]2ccc3ccccc3c2)cc(OC)c1OC,112%
3,Cc1ccc(NC(=O)c2ccc(CN3CCN(C)CC3)c(I)c2)cc1Oc1ccc(-c2[nH]nc3ncnc(N)c23)cc1,114%
4,COc1ccc(Cn2cc3c(c2-c2ccccc2)CCCc2cnoc2-3)cc1,91.8%
5,N#Cc1c(NC(=O)c2ccc(F)c(Cl)c2)sc2c1CCC(=O)C2,15.3%
6,c1ccc(-c2c(-c3ccccc3)[n+](Cc3ccc4ccccc4c3)c(-c3ccccc3)n2Cc2ccc3ccccc3c2)cc1,-81.1% (active)
7,CCOC(=O)C1=C(C)N=C2Sc3ccccc3N2C1c1ccccc1 (stereo not drawn),110%
8,CCn1c2ccc(/C=N/NS(=O)(=O)CCN(C)C)cc2c2cc(/C=N/NS(=O)(=O)CCN(C)C)ccc21,88.1%
9,Cn1cc2c(c1)-c1c(sc3nc(-c4ccc(NC(=O)Nc5cc(C(C)(C)C)on5)cc4)cn13)CC2,95.4%
10,CCOC(=O)c1c(NC(=O)c2ccc(C(C)(C)C)cc2)sc2cc(OCCN3CCCCC3)ccc12,112%
11,COc1ccccc1/C=C/C=N/NC1=NC2C(S1)N(C)C(=O)N2c1ccccc1 (stereo not drawn),68.6%
12,CC1(C)CC[C@]2(C(=O)O)CC[C@]3(C)C(=CCC4[C@@]5(C)C[C@@H](O)[C@@H]6OC(c7cccc([N+](=O)[O-])c7)OC[C@@]6(C)C5CC[C@]43C)C2C1 (stereo partly drawn),71.9%
13,CN(C)c1ncc(/C=C2\SC(=S)N(Cc3ccccc3Cl)C2=O)s1,96.7%
14,O=C(/C=C1\C=CN(CCCCO)c2ccccc21)n1ccc2ccccc21,117%
15,C#C[C@]1(O)CC[C@H]2[C@@H]3CC=C4c5sc(Nc6nc(C)cc(OC)n6)nc5CC[C@]4(C)[C@H]3CC[C@@]21C,121%
16,Oc1ccccc1/C=N/Nc1nc(N/N=C/c2ccccc2O)nc(N2CCOCC2)n1,47.9%
17,IP(CCCSc1n(Cc2ccc3ccccc3c2)c(-c2ccccc2)c(-c2ccccc2)[n+]1Cc1ccc2ccccc2c1)(c1ccccc1)(c1ccccc1)c1ccccc1,66.9%
18,Cn1cc(-c2nnc(N)nc2-c2cn(C)c3ccc(F)cc23)c2cc(F)ccc21,91.4%
19,N/C(=N\OC(=O)CSc1nc2ccccc2s1)c1ccc(Cl)cc1,127%
